According to PubChem BioAssay:
Calls of active or inactive are those of the source.

What was measured:
[1] = small molecules captured by biotinylated probe aFSTL3 – biochemical, small-molecule microarray, fluorescence 635/667, stem cell growth factor project, primary screen (AID 1064); conditions: higher = more signal;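 further: measures binding of the biotinylated anti-FSTL3 antibody to printed compounds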
[2] = binders from COS7 lysate, DM2A8 probe, primary screen, torsin A project, cell lysate, small-molecule microarray, fluorescence 635/667 (AID 1065); conditions: higher = more signal, COS7 lysate expressing mutant human TOR1A
[3] = small molecules captured by biotinylated probe aFGF2 – biochemical, small-molecule microarray, fluorescence 635/667, stem cell growth factor project, primary screen (AID 1067); conditions: higher = more signal;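 further: measures binding of biotinylated aFGF2 protein to printed compounds on slides; z-score merges feature fluorescence and signal-to-noise across triplicate slides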
[4] = small molecules captured by biotinylated probe aFGF10 – biochemical, small-molecule microarray, fluorescence 635/667, stem cell growth factor project, primary screen (AID 1071); conditions: higher = more signal;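 further: score merges 667 nm spot intensity and signal to noise from triplicate slides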
[5] = target: Neurogenic locus notch homolog protein 2 (Homo sapiens) (UniProt Q04721); experiment: small molecules binding Notch2 protein – biochemical, small-molecule microarray, 635 nm fluorescence, stem cell growth factors, primary screen (AID 1073); conditions: higher = more signal
[6] = target: Pro-neuregulin-1, membrane-bound isoform (Homo sapiens) (UniProt Q02297); experiment: small molecules binding neuregulin-1 protein – biochemical, small-molecule microarray, fluorescence 635/667, psychiatric disease protein project, primary screen (AID 1075); conditions: NRG1 binding, 635 nm fluorescence, higher = more signal;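 further: score combines 667 nm spot fluorescence with signal to noise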
[7] = system: Neuregulin-1 EGF-like domain; experiment: small molecules binding NRG1 EGF domain – biochemical, small-molecule microarray, 635 nm fluorescence, primary screen (AID 1081); conditions: higher = more signal;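 further: binding of the protein to compounds printed on small-molecule microarray slides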
[8] = FRG1 expression reporter modulators in myotubes – cell-based, C2C12 myotubes, firefly/Renilla luciferase, luminescence, FRG1 inhibition for FSHD, primary screen (AID 1084); conditions: FRG1 promoter luciferase, higher = more signal, called active from +8 up or from −8 down
[9] = small molecules captured by biotinylated probe aFST – biochemical, small-molecule microarray, fluorescence 635/667, stem cell growth factor project, primary screen (AID 1086); conditions: higher = more signal;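 further: score merges 667 nm fluorescence with signal-to-noise of each printed compound spot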
[10] = binders of probe aHhip on microarray, primary screen, stem cell growth factor project, biochemical, small-molecule microarray, fluorescence 635/667 (AID 1087); conditions: higher = more signal;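 further: score merges spot fluorescence at 667nm with spot signal to noise ratio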
[11] = system: PRMT1 (protein arginine N-methyltransferase 1); experiment: small molecules binding arginine methyltransferase PRMT1 – biochemical, small-molecule microarray, 635 nm fluorescence, primary screen (AID 1088); conditions: higher = more signal;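 further: binding of Prmt1 protein to compounds spotted on small-molecule microarray slides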
[12] = growth effects on S. cerevisiae YJM789 – YJM789 clinical isolate, OD600, 24 h, basal, primary screen (AID 1089); conditions: higher = more signal, called active from +8 up or from −8 down;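 further: growth of clinical yeast isolate S. cerevisiae YJM 789 seeded 1000 cells per well; test concentration not given here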
[13] = S. pombe growth modifiers, basal conditions – strain 972, OD600, 24 h, no modulator, primary screen (AID 1090);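 further: basal condition with compound alone and no growth modifier present; test concentration not given here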; conditions: S. pombe 972 growth, higher = more signal, called active from +8 up or from −8 down
[14] = budding yeast growth modifiers under rapamycin – strain BY4716, OD600, 96 h, primary screen (AID 1091); further: test concentration not given here; conditions: S. cerevisiae BY4716 + rapamycin, higher = more signal, called active from +8 up or from −8 down
[15] = target: Torsin-1A-interacting protein 2 (Homo sapiens) (UniProt Q8NFQ8); experiment: small molecules binding lysate-expressed LULL1 – cell lysate, human LULL1 lysate, 635/667 nm fluorescence, primary screen (AID 1092); conditions: small-molecule microarray, hLULL1 lysate binding, 635 nm fluorescence; higher = more signal;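 further: probe is lysate of COS7 cells overexpressing human LULL1; score merges per-feature 667 nm fluorescence with signal-to-noise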
[16] = optical density change of DRC41 E. coli – strain DRC41, OD650, 24 h, E. coli filamentation project, primary screen (AID 1093);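 further: MC1000 strain lacking acrAB efflux and sulA so SOS filamentation is blocked; test concentration not given here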; conditions: E. coli DRC41 growth, higher = more signal, called active from +8 up or from −8 down
[17] = probe aLefty2 binding to arrayed compounds – biochemical, biotinylated probe, 635/667 nm fluorescence, primary screen (AID 1094); conditions: small-molecule microarray, higher = more signal;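 further: score merges spot fluorescence near 667 nm with spot signal-to-noise ratio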
[18] = system: Noggin (protein binding on small-molecule microarray); experiment: small molecules binding Noggin protein – biochemical, 635/667 nm fluorescence, primary screen (AID 1095); conditions: 635 nm fluorescence, higher = more signal;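 further: score merges 667 nm feature fluorescence with signal to noise over triplicate slides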
[19] = target: Neurogenic locus notch homolog protein 3 (Homo sapiens) (UniProt Q9UM47); experiment: small molecules binding NOTCH3 protein – biochemical, 635/667 nm fluorescence, primary screen (AID 1096); conditions: small-molecule microarray, 635 nm fluorescence, higher = more signal
[20] = probe aEGFR binding to arrayed compounds – biochemical, biotinylated probe, 635/667 nm fluorescence, primary screen (AID 1097); conditions: small-molecule microarray, higher = more signal;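 further: probe is a biotinylated anti-EGFR antibody binding compounds printed on slides; score combines fluorescence near 667 nm and signal to noise of each spot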

Chain of Neurogenic locus notch homolog protein 2 (Homo sapiens) (Q04721 whole entry, looked up, canonical isoform): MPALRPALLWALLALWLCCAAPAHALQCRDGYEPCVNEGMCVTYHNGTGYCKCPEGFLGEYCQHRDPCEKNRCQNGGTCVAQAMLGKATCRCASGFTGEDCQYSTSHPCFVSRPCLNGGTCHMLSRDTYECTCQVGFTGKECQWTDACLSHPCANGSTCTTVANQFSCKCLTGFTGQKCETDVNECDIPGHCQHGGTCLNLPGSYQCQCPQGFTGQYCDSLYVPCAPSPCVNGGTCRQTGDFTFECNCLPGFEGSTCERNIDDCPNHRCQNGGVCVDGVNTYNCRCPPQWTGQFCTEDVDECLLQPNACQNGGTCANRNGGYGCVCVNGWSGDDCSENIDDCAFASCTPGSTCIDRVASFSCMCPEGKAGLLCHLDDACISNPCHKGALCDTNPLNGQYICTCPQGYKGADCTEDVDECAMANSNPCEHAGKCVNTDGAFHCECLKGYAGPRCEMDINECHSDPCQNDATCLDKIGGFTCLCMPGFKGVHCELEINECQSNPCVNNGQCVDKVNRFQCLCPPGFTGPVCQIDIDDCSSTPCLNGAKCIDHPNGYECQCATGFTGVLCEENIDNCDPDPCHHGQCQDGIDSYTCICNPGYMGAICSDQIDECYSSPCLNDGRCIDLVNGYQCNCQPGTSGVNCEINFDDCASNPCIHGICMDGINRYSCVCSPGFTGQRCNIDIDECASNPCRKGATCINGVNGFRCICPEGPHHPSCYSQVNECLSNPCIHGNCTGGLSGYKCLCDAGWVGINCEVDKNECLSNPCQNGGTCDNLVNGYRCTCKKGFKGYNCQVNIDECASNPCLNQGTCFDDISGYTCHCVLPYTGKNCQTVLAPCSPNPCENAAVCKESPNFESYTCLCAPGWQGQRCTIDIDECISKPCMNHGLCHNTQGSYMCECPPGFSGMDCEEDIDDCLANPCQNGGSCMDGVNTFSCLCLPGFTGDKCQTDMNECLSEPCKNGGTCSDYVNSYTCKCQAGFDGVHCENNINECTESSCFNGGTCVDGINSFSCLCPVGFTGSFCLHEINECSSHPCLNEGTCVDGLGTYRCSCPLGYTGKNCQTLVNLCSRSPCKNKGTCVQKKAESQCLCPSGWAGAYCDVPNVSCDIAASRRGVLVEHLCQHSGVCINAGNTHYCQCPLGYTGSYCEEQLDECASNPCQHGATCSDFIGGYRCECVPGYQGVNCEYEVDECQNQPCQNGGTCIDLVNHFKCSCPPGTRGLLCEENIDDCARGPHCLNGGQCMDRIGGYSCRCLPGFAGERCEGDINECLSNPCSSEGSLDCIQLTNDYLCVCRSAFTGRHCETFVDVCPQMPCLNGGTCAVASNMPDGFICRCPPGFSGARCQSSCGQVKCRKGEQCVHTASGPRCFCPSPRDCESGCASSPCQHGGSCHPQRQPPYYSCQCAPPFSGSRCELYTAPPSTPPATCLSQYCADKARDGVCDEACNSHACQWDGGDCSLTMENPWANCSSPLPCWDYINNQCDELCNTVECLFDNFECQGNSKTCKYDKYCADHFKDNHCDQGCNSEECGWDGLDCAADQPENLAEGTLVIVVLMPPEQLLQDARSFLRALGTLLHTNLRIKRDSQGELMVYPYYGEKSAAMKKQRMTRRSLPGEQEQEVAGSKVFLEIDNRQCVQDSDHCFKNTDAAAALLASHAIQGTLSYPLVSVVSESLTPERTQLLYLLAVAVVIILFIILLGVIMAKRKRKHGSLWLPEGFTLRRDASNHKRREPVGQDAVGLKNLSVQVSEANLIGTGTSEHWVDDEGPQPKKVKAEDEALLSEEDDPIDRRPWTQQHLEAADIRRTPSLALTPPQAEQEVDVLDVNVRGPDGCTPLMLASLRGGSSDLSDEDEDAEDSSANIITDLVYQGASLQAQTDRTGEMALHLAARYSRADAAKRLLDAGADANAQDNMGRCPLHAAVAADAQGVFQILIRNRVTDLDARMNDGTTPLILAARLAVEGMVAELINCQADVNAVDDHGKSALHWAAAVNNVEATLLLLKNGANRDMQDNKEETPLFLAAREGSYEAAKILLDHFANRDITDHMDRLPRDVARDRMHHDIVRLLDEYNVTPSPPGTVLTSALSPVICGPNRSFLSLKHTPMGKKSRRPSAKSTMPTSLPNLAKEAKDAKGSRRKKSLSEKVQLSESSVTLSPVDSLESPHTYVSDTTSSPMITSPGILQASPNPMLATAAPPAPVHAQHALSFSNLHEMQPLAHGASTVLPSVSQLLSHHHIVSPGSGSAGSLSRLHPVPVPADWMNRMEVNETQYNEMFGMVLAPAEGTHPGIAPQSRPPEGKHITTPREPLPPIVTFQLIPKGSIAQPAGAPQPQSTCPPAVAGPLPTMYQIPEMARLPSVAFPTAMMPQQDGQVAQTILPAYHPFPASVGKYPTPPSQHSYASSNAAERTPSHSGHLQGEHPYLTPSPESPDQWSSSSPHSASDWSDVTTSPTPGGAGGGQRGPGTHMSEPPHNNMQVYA
Chain of Pro-neuregulin-1, membrane-bound isoform (Homo sapiens) (Q02297 whole entry, looked up, the tested form may be a part, canonical isoform): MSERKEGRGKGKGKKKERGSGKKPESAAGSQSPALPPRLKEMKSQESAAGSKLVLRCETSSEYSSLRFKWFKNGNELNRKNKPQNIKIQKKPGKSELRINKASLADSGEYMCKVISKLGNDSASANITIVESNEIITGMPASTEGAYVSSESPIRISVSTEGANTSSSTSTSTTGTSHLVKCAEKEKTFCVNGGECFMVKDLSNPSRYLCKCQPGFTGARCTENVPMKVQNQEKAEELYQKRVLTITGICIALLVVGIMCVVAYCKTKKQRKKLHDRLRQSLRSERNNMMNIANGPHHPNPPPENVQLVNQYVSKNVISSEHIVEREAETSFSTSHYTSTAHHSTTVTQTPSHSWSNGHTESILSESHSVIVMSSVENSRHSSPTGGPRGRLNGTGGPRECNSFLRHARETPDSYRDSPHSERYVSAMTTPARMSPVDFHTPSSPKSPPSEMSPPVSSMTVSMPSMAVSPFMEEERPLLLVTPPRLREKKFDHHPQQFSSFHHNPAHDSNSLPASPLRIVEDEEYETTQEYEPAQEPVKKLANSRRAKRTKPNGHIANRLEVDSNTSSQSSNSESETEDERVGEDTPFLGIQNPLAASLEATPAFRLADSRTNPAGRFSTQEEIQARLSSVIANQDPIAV
Chain of Torsin-1A-interacting protein 2 (Homo sapiens) (Q8NFQ8 whole entry, looked up): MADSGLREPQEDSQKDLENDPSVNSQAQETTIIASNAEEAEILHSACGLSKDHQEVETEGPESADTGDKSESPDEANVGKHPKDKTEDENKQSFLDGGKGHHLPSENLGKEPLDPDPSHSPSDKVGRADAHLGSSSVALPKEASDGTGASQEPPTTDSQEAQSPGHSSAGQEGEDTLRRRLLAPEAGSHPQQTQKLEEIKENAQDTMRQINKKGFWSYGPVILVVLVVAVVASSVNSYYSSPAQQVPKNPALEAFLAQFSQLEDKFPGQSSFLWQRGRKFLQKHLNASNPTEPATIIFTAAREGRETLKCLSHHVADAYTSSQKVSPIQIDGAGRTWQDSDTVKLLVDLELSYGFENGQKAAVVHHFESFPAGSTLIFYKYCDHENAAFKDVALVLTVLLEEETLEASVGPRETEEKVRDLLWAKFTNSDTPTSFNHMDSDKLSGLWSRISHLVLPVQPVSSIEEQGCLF

Compound | composite z-score [1] | composite z-score [2] | composite z-score [3] | composite z-score [4] | composite z-score [5] | composite z-score [6] | composite z-score [7] | z-score [8] | composite z-score [9] | composite z-score [10] | composite z-score [11] | z-score [12] | z-score [13] | z-score [14] | composite z-score [15] | z-score [16] | composite z-score [17] | composite z-score [18] | composite z-score [19] | composite z-score [20]
Cc1ccc(S[C@]2(C(=O)O)CC(=O)N(C3CCCCC3)[C@@H]2c2ccc(CO)cc2)cc1 | -0.27 | 0.333 | -0.0943 | -0.315 | 0.555 | 1.36 | 0.962 | -1.02 (inactive) | 0.157 | 0.0496 | 1.42 | 0.316 (inactive) | 0.222 (inactive) | 9.82 (active) | 2.82 | 0.999 (inactive) | -0.132 | 0.243 | 0.233 | 0.0346
NC(=O)NCC#Cc1ccc2c(c1)[C@]1(C(=O)N2)[C@H](c2ccc(OCCO)cc2)N2[C@H](c3ccccc3)[C@H](c3ccccc3)OC(=O)[C@H]2[C@@H]1C(=O)N1CCCCCCC1 | 3.57 | 0.48 | 0.943 | 1.2 | 1.53 | 1.74 | 0.955 | -0.154 (inactive) | 3.04 | 3.79 | 1.09 | 1.57 (inactive) | 1.43 (inactive) | 3.66 (inactive) | 3.3 | -0.53 (inactive) | 1.73 | 1.88 | 1.04 | 1.06
COc1cccc(C[C@H]2C[C@@H](CO[Si](C(C)C)(C(C)C)C(C)C)N3C(=O)[C@]4(C(C)=O)O[C@]23[C@H]2C(=O)N(C)C(=O)[C@H]24)c1 | -0.46 | 0.395 | -0.021 | 0.407 | 0.797 | 0.143 | 0.996 | 0.165 (inactive) | 0.421 | -0.0618 | 1.49 | 0.481 (inactive) | 1.38 (inactive) | 1.25 (inactive) | 0.622 | -1.11 (inactive) | -0.0942 | 1 | 1.13 | -0.0175
C[C@@H]1ON(c2ccccc2)[C@H](c2ccccc2)[C@H]1C(=O)N1C(=O)OC[C@H]1Cc1ccccc1 | -0.414 | 0.464 | -0.127 | 0.464 | 0.844 | 0.243 | 0.539 | -0.114 (inactive) | 0.138 | 0.0574 | 1.3 | 0.713 (inactive) | -0.451 (inactive) | 0.125 (inactive) | 0.786 | 0.547 (inactive) | -0.166 | 0.405 | 0.826 | -0.0549
O=C1NC(=O)C2C1C=CC(C(O)c1ccc3c(c1)OCO3)N2Nc1ccc(Cl)cc1Cl (stereo not given) | 0.358 | -0.173 | -0.0274 | 0.218 | 1.22 | 1.73 | 0.543 | 1.28 (inactive) | 0.176 | -0.291 | 0.0405 | -3.53 (inactive) | -0.462 (inactive) | 0.142 (inactive) | 2.94 | -1.14 (inactive) | 0.15 | 0.132 | 0.361 | -0.108
CN(C)CCCN1C(=O)[C@@]2(Cc3ccccc31)c1ccccc1C(=O)N(Cc1ccccc1)[C@H]2c1ccc(CO)cc1 | -0.0277 | 0.115 | -0.0861 | -0.492 | -0.639 | 0.466 | -0.226 | 0.878 (inactive) | 1.02 | -0.0994 | 1.12 | -0.0782 (inactive) | -1.35 (inactive) | -1.85 (inactive) | -0.42 | -1.42 (inactive) | -0.171 | 0.542 | 0.204 | -0.184
COCCCNC(=O)[C@@]1(C)c2ccccc2C(=O)N(c2ccc(C)cn2)[C@H]1c1ccc(CO)cc1 | -0.722 | -0.331 | -0.308 | -1.12 | -1.15 | 0.906 | 0.632 | 0.811 (inactive) | -0.892 | -0.439 | 0.194 | -0.435 (inactive) | -0.473 (inactive) | -1.67 (inactive) | 3.55 | 0.288 (inactive) | -0.428 | -0.978 | -0.99 | -0.427
CC(C)CNC(=O)[C@@]1(c2ccc([N+](=O)[O-])cc2)CC(=O)N(C(C)C)[C@@H]1c1ccc(CO)cc1 | 0.722 | -0.187 | -0.137 | -0.138 | -0.205 | 1.95 | 0.55 | -0.696 (inactive) | -0.761 | -0.0252 | 0.808 | -0.655 (inactive) | -0.182 (inactive) | -0.812 (inactive) | 2.03 | 0.738 (inactive) | -0.147 | -0.641 | -0.143 | -0.13
[N-]=[N+]=Nc1ccccc1C[C@]1(C(=O)NCCN2CCOCC2)N=C(c2ccc(OCCCO)cc2)O[C@H]1c1ccccc1N=[N+]=[N-] | -0.195 | -0.354 | 0.125 | 0.763 | 1.64 | 1.59 | 1.33 | -0.344 (inactive) | 0.839 | 0.113 | 1.55 | -2.65 (inactive) | -4.92 (inactive) | -0.821 (inactive) | 3.37 | 0.683 (inactive) | 0.491 | 0.708 | 1.03 | 0.542
O=C1O[C@H](c2ccccc2)[C@H](c2ccccc2)N2[C@H]1[C@@H](C(=O)N1CCN(c3ncccn3)CC1)[C@]1(C(=O)Nc3ccc(C#CCCO)cc31)[C@H]2c1ccccc1OCCO | -0.301 | 0.851 | 0.0002 | 0.931 | 1.33 | 1.64 | 0.965 | -0.363 (inactive) | 0.312 | 0.0219 | 1.54 | 1.36 (inactive) | -1.62 (inactive) | 3.87 (inactive) | 2.79 | 0.797 (inactive) | -0.166 | 0.942 | 1.06 | -0.0014
[N-]=[N+]=NCc1ccccc1C[C@]1(C(=O)NCCN2CCOCC2)COC(c2ccc(OCCCO)cc2)=N1 | 0.186 | 1.25 | -0.0647 | 0.121 | 0.973 | 1.02 | 1.2 | -2.23 (inactive) | 0.817 | -0.0645 | 1.55 | -1.52 (inactive) | -2.24 (inactive) | -1.66 (inactive) | 3.08 | 1.46 (inactive) | 0.0004 | 0.516 | 0.486 | -0.0351
